{"source": "PubChem BioAssay AID1224853", "about": "(National Center for Advancing Translational Sciences (NCATS), 2016)", "note": "Results filed as inconclusive are left out. A call without a number means that no potency is given here. Calls of active or inactive are those of the source. Calls follow the shape of the dose curve; as a rule, active = well fitted inhibition curve with a large enough effect; inconclusive = small, poorly fitted or top-dose-only effect; inactive = no such curve, though single readings can be large or run the other way.", "data": [{"assay": "Confirmation assay for measurement of the activity of small molecule inhibitors on Zika virus induced Caspase-3 activity in human astrocytoma cells", "conditions": "SNB-19 ZIKV-induced caspase-3/7, luminescence, 6 h; series mostly up to 46.1 µM", "from_the_text": "National Center for Advancing Translational Sciences [NCATS] Johns Hopkins University School of Medicine Florida State University Assay Overview: Increase in the Caspase-3 activity indicates an activation of apoptosis cell death pathway caused by Zika virus infection in certain types of neuronal cells including human neural progenitor cells (hNPCs), astrocytes, and astrocytoma cell line (SNB-19). This cell-based caspase-3 activity assay measures the increased caspase-3 activity in the astrocytoma cell line (SNB-19) after a 6-hour Zika virus infection with a luminescence readout. A decrease in the luminescence signal in this assay by small molecule treatment indicates an inhibitory effect of that small molecule on the Zika virus induced caspase-3 activity that may correlate with its effect on reduction of Zika virus caused cell death.\nAssay Protocol Summary: The medium for SNB-19 cells is composed of RPMI 1640 (ATCC, Cat.# 30-2001), 10% fetal bovine serum (FBS) (GE healthcare Life Sciences, Cat.# SH30071.03), and 1% Pen/Strep (Gibco, Cat.# 15140-122). A Caspase-Glo 3/7 assay kit (catalog number G8092; Promega, Madison, WI) was used to detect caspase-3 activity induced by Zika virus infection in human cells. The reagent mixture was reconstituted as described in the protocol from the manufacturer. Polystyrene tissue culture treated and PDL coated white plates were obtained from Greiner Bio-One (Monroe, NC). Cells were seeded in 384- or 1536-well assay plates and cultured at 37 C with 5% CO2 for 16 to 20 hours. The typical cell seeding density in the 1536-well plate assay is 250 cells/well in 3ul medium for SNB-19 cells in tissue culture treated plates. Compounds were added to cells and incubated for one hour before addition of ZIKV solution to cells (2 FFU/cell). After incubation at 37 C with 5% CO2 for 6 hours, the reagent mixture of Caspase-Glo 3/7 assay kit was added to each well, followed by incubation at room temperature for 30 minutes. The luminescence intensity of the assay plates was measured using a ViewLux plate reader (PerkinElmer). Data were normalized by using the cell-containing wells without ZIKV as a negative control (0% induction of caspase 3/7 activity) and wells containing ZIKV infected cells (Caspase-3 activity induced) as a positive control (100% induction of caspase 3 activity). The percentage inhibitions of the increased Caspase-3 activity by small molecule inhibitors were then calculated.", "values": [{"smiles": "CC(C)N[C@@H]1CCn2c(=O)[nH]c3cccc(c32)[C@@H]1O", "Potency": "inactive"}, {"smiles": "O=c1c2ccccc2[se]n1-c1ccccc1", "Potency": "17.3 µM (active)"}, {"smiles": "O=S(=O)(CC1CS1)c1ccc(Oc2ccccc2)cc1", "note": "(centres undefined)", "Potency": "inactive"}, {"smiles": "Cc1ccc([N+](=O)[O-])[c]2c1[O][Hg]2", "Potency": "10.9 µM (active)"}, {"smiles": "O=C1C=CC[C@@H]2[C@H]3CCCN4CCC[C@@H](CN12)[C@@H]34", "Potency": "inactive"}, {"smiles": "S=C(SSC(=S)N1CCCCC1)N1CCCCC1", "Potency": "inactive"}, {"smiles": "COP(=S)(OC)SCN1C(=O)c2ccccc2C1=O", "Potency": "inactive"}, {"smiles": "CC(O)CN1CCN(CC(=O)[O-])CCN(CC(=O)[O-])CCN(CC(=O)[O-])CC1.[Gd+3]", "note": "(centres undefined)", "Potency": "inactive"}, {"smiles": "CC(C)[N+](C)(CCC(C(N)=O)(c1ccccc1)c1ccccc1)C(C)C", "Potency": "inactive"}, {"smiles": "COC1(CS(=O)c2ccccc2)CCN(CCc2c[nH]c3ccc(F)cc23)CC1", "note": "(centres undefined)", "Potency": "inactive"}, {"smiles": "O=C(Nc1ccc(Br)cc1)c1cc(Br)cc(Br)c1O", "Potency": "6.9 µM (active)"}, {"smiles": "CC(C)[C@H]1C(=O)N[C@H](CO)Cc2c[nH]c3cccc(c23)N1C", "Potency": "inactive"}, {"smiles": "O=C1CCC[C@@H]2[C@H]3CCCN4CCC[C@@H](CN12)[C@@H]34", "Potency": "inactive"}, {"smiles": "Oc1ccc([C@H]2CNCc3c2ccc(O)c3O)cc1O", "Potency": "inactive"}]}]}
